Measured values as given in the supplement of paper PMC11634586.
Structures can show the parent of a compound that is named as a salt. Values without a mark were called inactive.

Tested on: NCI-H1688
Assay: inhibition of cell viability relative to untreated control (fraction); higher = stronger growth inhibition, active = 0.5 or more
Conditions: 30 µM; 24 h
Procedure, shortened: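 Viability of NCI-H1688 small cell lung cancer cells was assessed with Cell Counting Kit-8 by absorbance at 450 nm, in triplicate, after a 24 h exposure to a natural compound library (TargetMol) at 30 µM at 37°C and 5% CO2. The cells had been seeded at 3 × 10^3 cells/well in 96-well plates 24 h before treatment. Inhibition of cell viability is reported as a fraction, derived from viability normalised against untreated cells.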

SMILES	inhibition of cell viability
CC(=O)OC1CC2CCC1(C)C2(C)C (stereo not drawn) [Bornyl acetate]	-0.214
COc1cc(C[C@H]2C(=O)OC[C@@H]2Cc2ccc(OC)c(OC)c2)ccc1O [Arctigenin]	0.431
O=c1c(O)c(-c2cc(O)c(O)c(O)c2)oc2cc(O)cc(O)c12 [Myricetin]	0.0201
CC1(C)C2CCC1(C)C(O)C2 (stereo not drawn) [Borneol]	0.16
O=C1c2cccc(O)c2C(=O)c2c(O)cc(CO)cc21 [Aloe-emodin]	0.373
O=c1c2cc(O)c(O)cc2oc2cc(O)c([C@@H]3O[C@H](CO)[C@@H](O)[C@H](O)[C@H]3O)c(O)c12 [Mangiferin]	-0.186
O=c1ccc2ccc(O)c(O)c2o1 [Daphnetin]	-0.0337
O=C(/C=C/c1ccc(O)c(O)c1)O[C@H](Cc1ccc(O)c(O)c1)C(=O)O [Rosmarinic acid]	0.0726
CC(C)=CCC[C@](C)(O[C@@H]1O[C@H](CO[C@@H]2O[C@H](CO)[C@@H](O)[C@H](O)[C@H]2O)[C@@H](O)[C@H](O)[C@H]1O)[C@H]1CC[C@]2(C)[C@@H]1[C@H](O)C[C@@H]1[C@@]3(C)CC[C@H](O[C@@H]4O[C@H](CO)[C@@H](O)[C@H](O)[C@H]4O[C@@H]4O[C@H](CO)[C@@H](O)[C@H](O)[C@H]4O)C(C)(C)[C@@H]3CC[C@]12C [Ginsenoside Rb1]	-0.0384
O=C(O)CCCCCCCC(O)C(O)CCCCCCO (stereo not drawn) [Aleuritic Acid]	-0.54
O=C(O)/C=C/c1ccccc1 [Cinnamic acid]	-0.0303
CC1(C)CC[C@]2(C(=O)O)CC[C@]3(C)C(=CC[C@@H]4[C@@]5(C)CC[C@H](O)[C@@](C)(CO)[C@@H]5CC[C@]43C)[C@@H]2C1 [Hederagenin]	0.274
CC(C)=CCCC(C)CCO (stereo not drawn) [Citronellol]	0.283
O=C(O)/C=C/c1ccc(O)cc1 [p-Coumaric acid]	0.0191
N[C@H]1C(O)O[C@H](CO)[C@@H](O)[C@@H]1O (stereo partly drawn) [Glucosamine hydrochloride]	0.0567
COc1ccc(/C=C/C(=O)O)cc1O [Isoferulic acid]	-0.0461
O=c1ccc2ccc(O)cc2o1 [7-Hydroxycoumarin]	-0.0276
COc1cc(/C=C/c2ccc(O)cc2)cc(OC)c1 [Pterostilbene]	0.252
OC[C@H]1O[C@H](O[C@H]2O[C@H](CO)[C@@H](O)[C@H](O)[C@H]2O)[C@H](O)[C@@H](O)[C@@H]1O [D-(+)-Trehalose dihydrate]	0.249

SMILES	inhibition of cell viability
CC(C)(CO)[C@@H](O)C(=O)NCCC(=O)NCCSSCCNC(=O)CCNC(=O)[C@H](O)C(C)(C)CO [D-Pantethine]	-0.262
C[n+]1cc2c3c(ccc2c2ccc4cc5c(cc4c21)OCO5)OCO3 [Sanguinarine chloride]	0.982 (active)
COc1ccc(CC(=O)O)cc1OC [Homoveratrumic acid]	0.0253
COc1ccc(C[C@H]2COC(=O)[C@@H]2Cc2ccc(O[C@@H]3O[C@H](CO)[C@@H](O)[C@H](O)[C@H]3O)c(OC)c2)cc1OC [Arctiin]	0.0918
COc1ccc(-c2cc(=O)c3c(OC)c(OC)c(OC)c(OC)c3o2)cc1OC [Nobiletin]	0.293
Nc1ncnc2c1ncn2[C@@H]1O[C@H](COP(=O)(O)O)[C@@H](O)[C@H]1O [Adenosine 5'-monophosphate]	-0.0048
CC1=CC(=O)CC(C)(C)C1=O [Ketoisophorone]	-0.175
COC(=O)CC[C@@H](C)[C@H]1CC[C@H]2[C@@H]3[C@H](O)C[C@@H]4C[C@H](O)CC[C@]4(C)[C@H]3C[C@H](O)[C@]12C [Methyl Cholate]	0.013
CC(C)=CCC[C@](C)(O)[C@H]1CC[C@]2(C)[C@@H]1[C@H](O)C[C@@H]1[C@@]3(C)CC[C@H](O)C(C)(C)[C@@H]3[C@@H](O[C@@H]3O[C@H](CO)[C@@H](O)[C@H](O)[C@H]3O[C@@H]3O[C@@H](C)[C@H](O)[C@@H](O)[C@H]3O)C[C@]12C [Ginsenoside Rg2]	0.155
COc1cc2c(cc1O)[C@@H](Cc1ccc(O)c(Oc3ccc(C[C@@H]4c5cc(OC)c(OC)cc5CCN4C)cc3)c1)N(C)CC2 [Daurisoline]	0.977 (active)
O=C(O)[C@H](O)Cc1ccc(O)c(O)c1 [Danshensu]	0.318
CC1(C)O[C@H]2CC(=O)OC[C@]23[C@H]2CC[C@@]4(C)[C@H](c5ccoc5)OC(=O)[C@H]5O[C@]54[C@]2(C)C(=O)C[C@@H]13 [Limonin]	-0.0414
COC(=O)c1ccc(O)c(OC)c1 [Methyl Vanillate]	-0.221
CCCCCCCCCC[C@H](C(=O)O)[C@]1(C(=O)O)CCC(=O)O1 [Spiculisporic Acid]	0.104
O=P(O)(O)O[C@H]1[C@H](OP(=O)(O)O)[C@@H](OP(=O)(O)O)[C@H](OP(=O)(O)O)[C@@H](OP(=O)(O)O)[C@H]1OP(=O)(O)O [Phytic acid]	-0.0495
CC(C)=CCC/C(C)=C/C=O [Citral]	0.192
CO[C@H]1C[C@@H]2CC[C@@H](C)[C@@](O)(O2)C(=O)C(=O)N2CCCC[C@H]2C(=O)O[C@H]([C@H](C)C[C@@H]2CC[C@@H](O)[C@H](OC)C2)CC(=O)[C@H](C)/C=C(\C)[C@@H](O)[C@@H](OC)C(=O)[C@H](C)C[C@H](C)/C=C/C=C/C=C/1C [Rapamycin (Sirolimus)]	0.76 (active)
O=C(O)c1cc(O)c2c(c1)[C@@H]([C@H]1c3cc(C(=O)O)cc(O)c3C(=O)c3c(O[C@@H]4O[C@H](CO)[C@@H](O)[C@H](O)[C@H]4O)cccc31)c1cccc(O[C@@H]3O[C@H](CO)[C@@H](O)[C@H](O)[C@H]3O)c1C2=O [Sennoside B]	-0.103
OC[C@@H](O)[C@H](O)[C@H](O)[C@@H](O)CO [Dulcitol]	-0.284
